Several values for one entry are separate records, joined by “and”; a condition that tells them apart may be missing. Equal values may be shown once. This is part of a sample that, as a whole, favours compounds with a hit. Of some 79,000 tested, about 15% had one in any assay. Rule as the data show it: active = growth inhibition above about 70%; inactive = the rest.
Key:
[1] = NCI Yeast Anticancer Drug Screen. Data for the rad50 strain (AID 155);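 also: 0% = growth of vehicle-only cultures of the same strain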; settings: S. cerevisiae rad50 strain growth inhibition; at 50.0 µM; active compounds read high
Procedure, shortened: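 DNA repair mutant yeast, compound exposure, growth read-out; inhibition is taken relative to vehicle.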

[2] = NCI Yeast Anticancer Drug Screen. Data for the mec2-1 strain (AID 157); settings: S. cerevisiae mec2-1 strain, at 50.0 µM, active compounds read high
Procedure, shortened: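 Growth inhibition is read against vehicle-treated controls after compound exposure of the mec2-1 yeast strain, which is defective in DNA damage repair or cell cycle control.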

[3] = NCI Yeast Anticancer Drug Screen. Data for the sgs1 mgt1 strain (AID 161);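 also: 0% = growth of cultures given vehicle only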; settings: S. cerevisiae sgs1 mgt1 strain, at 50.0 µM, active compounds read high
Procedure, shortened: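 Percent growth inhibition was derived by comparing compound-exposed mutant yeast with vehicle-exposed cultures. The strain carries alterations in DNA damage repair.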

[4] = NCI Yeast Anticancer Drug Screen. Data for the cln2 rad14 strain (AID 165);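 also: 0% = growth equal to vehicle treated cultures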; settings: S. cerevisiae cln2 rad14 strain, at 50.0 µM, active compounds read high
Procedure, shortened: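 Growth inhibition, relative to vehicle-treated controls, is the read-out. The test organism is a yeast strain with defined genetic alterations, cln2 rad14.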

[5] = NCI Yeast Anticancer Drug Screen. Data for the bub3 strain (AID 167); settings: S. cerevisiae bub3 mutant strain, at 50.0 µM, active compounds read high
Procedure, shortened: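 In this screen, a yeast mutant lacking normal mitotic checkpoint function is challenged with compound. Relative growth versus vehicle gives the inhibition value.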

[6] = NCI Yeast Anticancer Drug Screen. Data for the mlh1 rad18 strain (AID 175); settings: S. cerevisiae mlh1 rad18 strain growth inhibition; at 50.0 µM; active compounds read high
Procedure, shortened: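 Cells of a genetically altered yeast strain, deficient in DNA damage repair, were treated with compound. Their growth was then compared with that of vehicle-treated cultures to give inhibition.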

Measured: growth inhibition

O=C1Nc2ccccc2C(=O)C1=Ic1ccccc1
inactive: [1] 5% and -15.9% | [2] -11.6% and -15.4% | [3] -0.55% and -9.6% | [4] -6% and -25.2% | [5] -7.1% and -4.5% | [6] 4.15% and 17.8%

NC(=O)Nc1ccc(Cl)cc1
inactive: [1] -17.2% and 22.5% | [2] -11.8% and -9.35% | [3] -24.8% and -5% | [4] -17.9% and -12.5% | [5] -4.2% and -17.1% | [6] -10.9% and 15.4%

CCCCc1ccc(OC2OC(COC(C)=O)C(OC(C)=O)C(OC(C)=O)C2OC(C)=O)cc1 (stereo unspecified)
inactive: [1] -29.1% and -28.1% | [2] -14.3% and 6.7% | [3] -42.8% and -12.9% | [4] -4.35% and 17.6% | [5] -32.5% and -4.9% | [6] -35.5% and -0.5%

Cc1cc(C(=O)O)c(CN2C(=O)c3ccccc3C2=O)c(=O)n1C
inactive: [1] -11.3% and -1.15% | [2] 20.4% and -14.3% | [3] 2.45% and -7.1% | [4] -6.3% and 6.85% | [5] 12.1% and -19.1% | [6] -18.9% and 9.45%

COCC1OC(OC)C(OC)C(OC)C1OC (stereo unspecified)
inactive: [1] -4.45% and 3.1% | [2] -13% and -0.5% | [3] 8.35% and -0.1% | [4] -49.7% and 1.25% | [5] -21.1% and 1.3% | [6] -4.8% and -4.25%

O=C(CC(=O)c1ccc(Cl)cc1)Cc1ccc2ccccc2n1
inactive: [1] 8.9% and 43.4% | [2] 29.4% and 38.6% | [3] 37.2% and 33.5% | [4] 45% and 39.2% | [5] 52.3% and 51% | [6] 45.3% and 10.2%

O=C(O)C1CCCCC1
inactive: [1] -5.9% and -10.2% | [2] -22.6% and -8.45% | [3] -13.7% and 22.7% | [4] 5.95% and -13.2% | [5] 2.15% and 2.55% | [6] 8.3% and 17.1%

O=C(CC(=O)c1cccnc1)NC(=O)c1ccccc1
inactive: [1] -1.05% and -34.5% | [2] -2.5% and -22.1% | [3] -1.35% and -4.05% | [4] 7.85% and 12.1% | [5] 3.9% and 7.6% | [6] -6% and -1.95%

COc1ccc(C2c3cc(OC)c(OC)cc3CC(C(=O)O)C2C(=O)N(C)C)cc1OC (stereo unspecified)
inactive: [1] -2.05% and -30.2% | [2] 8% and -4.6% | [3] 35.3% and -0.15% | [4] 26.6% and 10.1% | [5] 4.7% and -4% | [6] 13.1% and 1.9%

CC1=NN(c2ccc([N+](=O)[O-])cc2)C(=O)C1[N+](=O)[O-] (stereo unspecified) (tested in a mixture with another compound)
inactive: [1] 20.1% and 26.6% | [2] 1.95% and 2.9% | [3] 12.3% and 34.4% | [4] 14.8% and 13.1% | [5] -1.75% and -1.25% | [6] 3.35% and 12.8%

CC(=O)OCCN(CCOC(C)=O)C(C)=O
inactive: [1] 22.6% and -2.1% | [2] 5.7% and 8.4% | [3] 19.1% and 0.4% | [4] 7.3% and -18.9% | [5] -1.45% and -10.7% | [6] 17.9% and -3.75%

O=C(O)CCC(C(=O)O)N1C(=O)c2ccccc2C1=O (stereo unspecified)
inactive: [1] 9.3% and -0.9% | [2] -0.3% and -41.5% | [3] 0.3% and -24.4% | [4] -30.1% and -10.7% | [5] 3.75% and -48.2% | [6] 8.6% and -0.75%

CC(=O)OCC1OC(n2c(N)c(C#N)c(C)c(C#N)c2=S)C(OC(C)=O)C(OC(C)=O)C1OC(C)=O (stereo unspecified)
inactive: [1] -25.4% and -28% | [2] -13% and -5.75% | [3] -7.1% and -10.7% | [4] -30.7% and -44.5% | [5] 3.55% and -1.5% | [6] -1.85% and -27.7%

NC(Cc1cnc[nH]1)C(=O)O (stereo unspecified)
inactive: [1] -15.4% and 3.95% | [2] -27.9% and 0.2% | [3] 2.35% and 16.4% | [4] -0.05% and 3.55% | [5] -4.35% and 3.9% | [6] -20.9% and -3.1%

Cc1cc(N(C)C)nc(N(C)C)n1
inactive: [1] -4.75% and -1.7% | [2] -4.7% and -14.8% | [3] -1.5% and -5.25% | [4] -0.9% and -33.3% | [5] 10.9% and -7.15% | [6] 8.25% and -10.1%

CC(=O)C1CC(CC(=O)O)C1(C)C (stereo unspecified)
inactive: [1] 4.65% and 10.1% | [2] -7.25% and 9.75% | [3] -4.4% and 12.5% | [4] 13.9% and 10.6% | [5] -1.6% and 4.9% | [6] 3.3% and 14.9%

OCCN1CCNCC1
inactive: [1] 4.4% and -9.55% | [2] -0.5% and -14.3% | [3] 4.95% and -17.8% | [4] 8.3% and -15.8% | [5] -23.5% and 13.4% | [6] 1.75% and -19.2%

O=C(O)/C=C(/Oc1ccc(Cl)cc1Cl)C(=O)O
inactive: [1] 5.8% and 19.7% | [2] -3.25% and 6.45% | [3] 6.35% and 9.85% | [4] -19.9% and 15.4% | [5] 17.9% | [6] 11.8% and 19.7%

O=C(O)/C=C(\F)C(=O)O
inactive: [1] -9.8% and 14.7% | [2] -14.2% and 7.95% | [3] -3.05% and 10.9% | [4] -1.6% and -9.15% | [5] 3.65% and -20.8% | [6] 0.7% and 11.6%

O=C(CCCCCCCCC(=O)NCC1(c2ccccc2)CCN(Cc2ccccc2)CC1)NCC1(c2ccccc2)CCN(Cc2ccccc2)CC1
inactive: [1] -7.45% and 8.25% | [2] -17.1% and 6.25% | [3] -13.8% and -19.2% | [4] -11.4% and 2.2% | [5] 10.4% and 3.6% | [6] -0.55% and 26.4%

C[N+](C)(C)c1ncnc2c1ncn2C1CC(O)C(CO)O1 (stereo unspecified)
inactive: [1] 21.2% and -23.1% | [2] 8.45% and 7% | [3] 15.7% and -2.85% | [4] 3.1% and -6.45% | [5] -33% and 10.6% | [6] 7.55% and 8.6%

CC(CCC(=O)O)C(=O)O (stereo unspecified)
inactive: [1] -16% and 17.4% | [2] -7.65% and -15.8% | [3] -8.6% and -4.6% | [4] -5.7% and 0.25% | [5] 4.95% and 11.3% | [6] -8.5% and 9.8%

CN(C)C=C(S(C)(=O)=O)S(C)(=O)=O
inactive: [1] 10.2% and -24.7% | [2] -2.05% and -9.9% | [3] 20.1% and -9.85% | [4] -17.5% and 4.25% | [5] 5.8% and 14.9% | [6] 9.1% and -14.8%

CN(C)CC1CCCC1=O (stereo unspecified)
inactive: [1] 7.15% and 1.25% | [2] -0.95% and -7.1% | [3] 5.8% and -22.7% | [4] 1.75% and 8.6% | [5] -0.75% and 8.25% | [6] 4.6% and 11.3%

O=[N+]([O-])c1ccc2[nH]c(=S)[nH]c(=S)c2c1
inactive: [1] -27.1% and 17.1% | [2] -49.4% and 35.7% | [3] 5.25% and 51% | [4] 7.7% and 36.5% | [5] -5.7% and -1.3% | [6] 12.2% and 16.4%

CCCC(=O)Oc1ccc(C(C)C)cc1
inactive: [1] 6% and 13.8% | [2] -22.3% and -1.45% | [3] -8.2% and 2.05% | [4] 10.4% and -31.6% | [5] -9.75% and 13.3% | [6] 5.8% and 10.1%

O=C(O)c1cc([N+](=O)[O-])ccc1Nc1ccccc1
inactive: [1] 10.8% and -9.95% | [2] 0.2% and -12.4% | [3] -7.05% and -3.35% | [4] 31.6% and -28.6% | [5] 18.6% and -3.55% | [6] 18.1% and -6.2%

COc1ccc2c(=O)c(C)c(-c3ccccc3)oc2c1CN(C)C
inactive: [1] 5.85% and -33.4% | [2] -40.1% and -38.5% | [3] 10.3% and -26.6% | [4] 9.8% and -0.05% | [5] -22.6% and -24.3% | [6] 2% and -28.3%

NC(=O)c1nnn(Cc2ccccc2)c1N
inactive: [1] 5.55% and 31.2% | [2] 5.6% and -1.5% | [3] -3.05% and -4.65% | [4] -4.65% and -1.95% | [5] 6.9% and -5.2% | [6] 9.6% and 3.3%

Cc1cn(C2CC(CCCO)C(CO)O2)c(=O)[nH]c1=O (stereo unspecified)
inactive: [1] -6.5% and -9.9% | [2] -7% and -5.25% | [3] 6.7% and 2.7% | [4] -2.8% and 16.1% | [5] 2.3% and 0.3% | [6] 5.35% and 0.6%

CC(=O)Nc1ccc(-c2ccc(NC(C)=O)cc2)cc1
inactive: [1] -24.2% and -15.2% | [2] -41.9% and -24.6% | [3] -26.9% and -0.95% | [4] -182% and -42.9% | [5] -24.4% and -1.45% | [6] -10.1% and -21.2%

Cc1ccc(S(=O)(=O)N2CCCCCC2)cc1
inactive: [1] 10.8% and -9.2% | [2] 15.8% and -2.65% | [3] -13.7% and -5.75% | [4] 1.6% and -7.75% | [5] -6.7% and -2.85% | [6] -10.6% and -0.45%

C/C(C=O)=C\c1ccc(N(C)C)cc1
inactive: [1] -36.5% and 5% | [2] -21.8% and 2.5% | [3] -20.6% and -13.9% | [4] -44.8% and 13.2% | [5] 16.5% and 8.5% | [6] -4.45% and 13.6%

O=C(/C(=N/N(C(=O)c1ccccc1)c1ccccc1)c1ccccc1)c1ccccc1
inactive: [1] 29.4% and 22.2% | [2] 5.2% and -1.9% | [3] 19% and 16.8% | [4] -12.4% and 16.6% | [5] -3.85% and -6.05% | [6] 8.65% and 26.4%

CC(C)c1ccc2c(c1)CC[C@H]1[C@](C)(C#N)CCC[C@]21C
inactive: [1] 1.1% and 0.25% | [2] -20.8% and -11.4% | [3] 0.6% and -17.2% | [4] -28.4% and -20.4% | [5] 1.25% and 13.2% | [6] 9.85% and 34.7%

NC(C(=O)O)C(O)C(=O)O (stereo unspecified)
inactive: [1] -14% and 2.7% | [2] 5.85% and 8.65% | [3] 2.85% and -6.75% | [4] 10.4% and -5.6% | [5] -5.75% and 4.05% | [6] 0.55% and -7.3%

Source: PubChem BioAssay (NCI)
